In PubChem BioAssay (NCATS) one finds Potency data, which are given here for 40 compounds.

Activity calls are given as the source filed them. Where a call stands in place of a potency, no number is given. Calls follow the shape of the dose curve; as a rule, active = well fitted curve in the direction sought with a large enough effect; inconclusive = small, poorly fitted or top-dose-only effect, or effect the other way, or another doubt; inactive = no such curve, though single readings can be large or run the other way.
Potency is read from the fitted curve at half-maximal effect.

This assay is described as follows: Inducers of the Endoplasmic Reticulum Stress Response (ERSR) in human glioma: Validation (AID 504836). The conditions noted are these: human glioma cells, ER stress response reporter; series mostly up to 38.3 µM. The source says:
Primary protein unfolding takes place for many diseases, including diabetes and hypoxia, , and triggers a reaction in the cells called ER stress response (ERSR). ). ERSR is designed as a repair mechanism, but ultimately leads to cell death via apoptosis if conditions triggering protein unfolding persist (1). The molecular clue to ERSR activation is the enhancement of the expression of key molecular chaperones, including the glucose regulated protein (GRP) 78. GRP78 is the main sensor for protein folding and the main actuator of the ERSR.
In a collaboration between the Southern Research Institute and the NIH Chemical Genomics Center, a cell based screen was developed that reliably uses GRP78 as a sensor to identify small molecules as inducers of ERSR. In resting conditions, GRP78 binds proteins and acts as a natural repressor. Once unfolded proteins are present in the ER, GRP78 releases some of the repressors and binds to the unfolded proteins. The release of the repressors executes the ERSR program. Using a human glioma cell line in a miniaturized, luminescent format, a high-throughput screen was developed to identify actuators of the ERSR.
(1) Soboloff, J. and S. A. Berger (2002). "Sustained ER Ca2+ depletion suppresses protein synthesis and induces activation-enhanced cell death in mast cells." J Biol Chem 277(16): 13812-20.
NIH Chemical Genomics Center [NCGC]
NIH Molecular Libraries Probe Centers Network [MLPCN]
Assay Submitter (PI): Maurizio Grimaldi, Southern Research Institute
Stable transfected human glioma cell line, U87-MG, are dispensed at density 1000 cells/well into Greiner white solid bottom 1536-well assay plates. Compounds are transferred via Kalypsys pin tool equipped with 1536-pin array (10nl slotted pins, V&P Scientific, San Diego, CA). The assay plates will be incubated for 16 hours and developed by adding appropriate quantities of the Promega Bright Glo reagent. The plates will be incubated at room temperature for 10 minutes prior to being transferred into a ViewLux high-throughput CCD imager (PerkinElmer), wherein end-point measurements of luminescence are acquired.
Take `NC(CP(=O)(O)O)C(=O)O` (stereo not given): the Potency entry was “inactive”.
Then `Clc1ccc(C(c2ccc(Cl)cc2)n2cc[n+](CC(OCc3ccc(Cl)cc3Cl)c3ccc(Cl)cc3Cl)c2)cc1` (stereo not given), with “inactive”; and `c1ccc2sc(C3(N4CCCCC4)CCCCC3)cc2c1`, with “inactive”; and `C[C@@H](N)Cc1cnc[nH]1`, with “inactive”.
Then `c1ccc(C2(c3ccccc3)CC2C2=NCCN2)cc1` (stereo not given), with “inactive”.
Then `C/C=C(/C)C(=O)O[C@H]1C(C)=C2[C@H]([C@@H]1OC(=O)CCCCCCC)[C@@](C)(OC(C)=O)C[C@H](OC(=O)CCC)[C@@]1(O)[C@H]2OC(=O)[C@@]1(C)O`, with 16.5 nM (active).
For `CC(C)(C)NCC(O)c1ccc(O)c(CO)c1` (stereo not given), the Potency entry is “inactive”.
Then `NCCCC(N)(C(=O)O)C(F)F` (stereo not given), with “inactive”; and `CC(=O)Oc1ccccc1C(=O)O`, with “inactive”.
Consider `CC[C@@H](C(N)=O)N1CCCC1=O`, for which the Potency entry was “inactive”.
Then `NC(=NCCC[C@H](N)C(=O)O)N[N+](=O)[O-]`, with “inactive”; and `Cc1nccc2c1[nH]c1ccccc12`, with “inactive”.
Then `CN1C2CCC1CC(OC(=O)c1cc(Cl)cc(Cl)c1)C2` (stereo not given), with “inactive”; and `CCc1c(C)[nH]c2c1C(=O)C(CN1CCOCC1)CC2` (stereo not given), with “inactive”.
Then `COc1cc(C(O)CN)ccc1O` (stereo not given), with “inactive”; and `CNCCc1c[nH]c2ccc(O)cc12`, with “inactive”; and `NC1CCc2cc(O)c(O)cc2C1` (stereo not given), with “inactive”.
`COc1ccc2c(c[n+](C)c3c4cc5c(cc4ccc23)OCO5)c1OC`: the Potency result is “inactive”.
Then `COc1cc2nc(N3CCCN(C)CC3)nc(NC3CCN(Cc4ccccc4)CC3)c2cc1OC`, with “inactive”; and `CCN1CCc2nc(N)oc2CC1`, with “inactive”.
With `C[C@@H]1O[C@H](C[N+](C)(C)C)C[C@H]1O`, the Potency entry was “inactive”.
Then `NCCc1c[nH]c2ccccc12`, with “inactive”; and `CNCCc1ccc(O)c(O)c1`, with “inactive”.
Then `CC(C)c1ccc2c(c1)c(SC(C)(C)C)c(CC(C)(C)C(=O)O)n2Cc1ccc(Cl)cc1`, with “inactive”; and `C[C@]12N[C@H](Cc3ccccc31)c1ccccc12`, with “inactive”.
Then `NCCc1c[nH]c2ccc(O)cc12`, with “inactive”; and `Cc1cccc(-c2[nH]c(C(C)(C)C)nc2-c2ccc3nccnc3c2)n1`, with “inactive”.
Take `C[C@]12C[C@H](O)[C@H]3[C@@H](CCC4=CC(=O)CC[C@@]43C)[C@@H]1CC[C@@H]2C(=O)CO`: the Potency result was “inactive”.
Then `CCCN(CCC)C1CCc2ccc(O)cc2C1` (stereo not given), with “inactive”; and `CCOC(=O)C(C)Oc1cccc2c(=O)n(CC(=O)Nc3ccc4c(c3)OCCO4)ccc12` (stereo not given), with “inactive”; and `CC(=O)NCCc1c[nH]c2ccccc12`, with “inactive”.
Then `C[N+]1(C)C2CCC1CC(OC(=O)C(CO)c1ccccc1)C2` (stereo not given), with “inactive”.
Then `CC(C)(Sc1ccc(CCN(CCCCC2CCCCC2)C(=O)NC2CCCCC2)cc1)C(=O)O`, with “inactive”; and `C[N+](C)(C)CC(=O)O`, with “inactive”.
For `c1ccc(CCCN2CCN(CCOC(c3ccccc3)c3ccccc3)CC2)cc1`, the Potency entry is “inactive”.
With `CCCCc1ccc(C(=O)O)nc1`, the Potency result is “inactive”.
For the compound `CC(=O)[C@H]1CCC2C3CC[C@H]4C[C@H](O)CC[C@]4(C)C3CC[C@@]21C` (stereo not given in full), the Potency result was “inactive”.
Then `CC(Cc1ccc(O)cc1)NCC(O)c1cc(O)cc(O)c1` (stereo not given), with “inactive”; and `Oc1ccc2c3c1O[C@H]1c4[nH]c5c(c4C[C@@]4(O)[C@@H](C2)N(CC2CC2)CC[C@]314)C[C@@]1(O)[C@H]2Cc3ccc(O)c4c3[C@@]1(CCN2CC1CC1)[C@H]5O4`, with “inactive”.
Then `C[C@@H](N)C1CCC(C(=O)Nc2ccncc2)CC1` (stereo not given in full), with “inactive”.
